Experimental data published in PubChem BioAssay AID493056 (National Center for Advancing Translational Sciences (NCATS), 2011).
“And” between values parts separate entries of the source, which are not always exact repeats. Equal entries are not always repeated. Hit rate of the full screen: of about 360,000 compounds, about 2,400 (0.67%) were called active. This is one part of a sample in which actives are shown more often than they occur. No stated cut-off is given here; in the data, active means enhancement above about 30%; inactive means the rest. A structure can be active in one record and inactive in another.

What follows are compounds tested against Thyrotropin-releasing hormone receptor (Homo sapiens) (UniProt P34981) (assay: qHTS for Small Molecule Agonists and Allosteric Enhancers of Human TRH Receptor: Primary Screen for Enhancers). Details: TRHR cells, fluo-8 calcium fluorescence, EC20 TRH enhancement; at 2 µM; stronger effect = higher value.
Chain of Thyrotropin-releasing hormone receptor (Homo sapiens) (P34981 whole entry, looked up): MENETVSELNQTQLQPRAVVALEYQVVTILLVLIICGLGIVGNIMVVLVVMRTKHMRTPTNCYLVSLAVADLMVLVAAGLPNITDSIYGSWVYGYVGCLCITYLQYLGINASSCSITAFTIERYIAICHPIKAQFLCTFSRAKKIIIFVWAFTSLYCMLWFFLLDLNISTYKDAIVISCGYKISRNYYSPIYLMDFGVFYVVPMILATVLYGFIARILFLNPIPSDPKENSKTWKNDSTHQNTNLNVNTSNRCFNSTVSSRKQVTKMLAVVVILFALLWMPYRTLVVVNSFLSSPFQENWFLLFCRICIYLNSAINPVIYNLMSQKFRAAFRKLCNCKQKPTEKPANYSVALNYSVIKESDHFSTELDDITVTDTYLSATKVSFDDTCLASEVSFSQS
Summary of the method: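 Enhancer read-out: after compound pinning and an initial kinetic agonist-mode read, an EC20 of TRH (10 nM final) was injected and fluo-8 calcium signal (Ex 480/Em 530) followed at 1 s/cycle for 100 cycles in TRHR-expressing cells.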
Further: 0% is about no effect.

enhancement, inactive:
CCOc1ccc(Nc2ncnc3scc(-c4ccc(OC)cc4)c23)cc1 -0.508%
O=C(COC(=O)CCCSc1nc2ccccc2[nH]1)Nc1ccc(Oc2ccccc2)cc1 1.7%
COc1cccc(NC(=O)c2csnn2)c1 1.76%
CC1=CC(C)(C)N(C(=O)CSc2nccn2C)c2cc(C)ccc21 -7.93%
COc1ccc(Cl)cc1-n1c(CCC(=O)O)ccc1-c1ccc(C)cc1 7.8%
COc1cc(NC(=O)c2noc3c2CSc2ccccc2-3)cc(OC)c1OC 4.94%
C/C(=N\NC(=O)Cc1ccccc1[N+](=O)[O-])c1cccnc1 2.77%
CC(C)(C)OC(=O)N1CCC(c2c(C(=O)NCc3ccccn3)cnn2-c2ccc(F)cc2)CC1 0.916%
CC(C)C[C@H](NC(=O)NCCc1ccc(Cl)cc1)C(=O)O -5.99%
Cc1ccc(SCC(=O)Nc2ccc3oc(-c4ccccc4F)nc3c2)cc1 -1.22%
C#CC(C)(CC)NC(=O)Cn1nnc(-c2ccc(OCc3c(F)cccc3Cl)cc2)n1 (stereo not drawn) 1.56%
Cc1ccc(OC(=O)CSc2nnc(-c3cccs3)o2)cc1 -4.22%
CCOCCCNC(=O)c1c(NC(=O)c2nc(SC)ncc2Cl)sc2c1CCCC2 6.4%
COc1ccc(Cl)cc1NC(=O)CN(C)CC(=O)Nc1ccc2c(c1)OCO2 -3.24%
Cc1ccc(Cl)cc1N1CCN(C(=O)c2cnc3c(-c4ccc(F)cc4)c(C)nn3c2C)CC1 -2.73%
Cc1cc(N)n2nc(-c3ccc(C(C)(C)C)cc3)cc2n1 1.1%
O=C(CSc1nnc(-c2ccccc2F)o1)Nc1cccc(C(F)(F)F)c1 8.13%
Cc1noc(C)c1-c1ccc2ncnc(NCc3ccc(F)c(F)c3)c2c1 -4.49%
COC(=O)c1ccc(NC(=O)CCc2c(C)nc3c(c(C)nn3-c3ccc(C)cc3)c2C)cc1 0.187%
C=CCO/N=C/C1=C(O)C(C(=O)OC)C(C)(C)CC1=O (stereo not drawn) -2.52%
Cc1n[nH]c(C)c1S(=O)(=O)N1CCCC(C(=O)NCC2COc3ccccc3O2)C1 (stereo not drawn) -5.61%
CCOc1ccc(NC(=O)C2CCN(S(=O)(=O)c3cc(-c4noc(C)n4)ccc3C)CC2)cc1 0.0598%
CCOC(=O)CNC(=O)c1cc2c(=O)n3cccc(C)c3nc2s1 -2%
CCOc1cc(C2C(C(=O)Nc3ccc(OC)cc3)=C(C)Nc3nc(SC)nn32)ccc1O (stereo not drawn) -5.28%
CCn1c(SCC(=O)Nc2nccs2)nnc1-c1ccncc1 1.36%
COc1ccc(C2COC(=O)C2=N)c(NC(=O)c2ccccc2)c1 (stereo not drawn) -7.29%
Cc1ccc2oc(C(=O)Nc3ccc(S(=O)(=O)N4CCCCCC4)cc3)cc(=O)c2c1 0.734%
NC(=O)CSc1nc2c(oc3ccccc32)c(=O)n1Cc1ccccc1 -1.53%
CCC[C@@H]1C[C@@]1(CCC)[C@@H](NC(=O)c1ccccc1)c1ccc(C(=O)OC)cc1 -1.9%
COc1ccc(Nc2ncc3c(n2)CCN(C(=O)OC(C)(C)C)C3)cc1 2.63%
COc1ccc(NC(=O)C2CCN(c3ccc(Sc4ccc(C)cc4)nn3)CC2)c(OC)c1 7.96%
CCOC(=O)c1cc(NC(=O)c2ccc(F)cc2)c(=O)n2c1oc1ccccc12 -6.78%
COc1ccc(C(=O)N2CCC(c3nc4ccccc4o3)CC2)cc1 6.96%
O=C(Cn1c(=O)nc(-c2ccccc2)c2cc(Cl)ccc21)NCc1ccc(Cl)cc1 10.8%
O=C(Nc1n[nH]c(C(F)(F)F)n1)c1cccs1 -3.09%
COc1ccc(-n2nc(C(=O)NCCc3ccc(Cl)cc3)c3c4ccccc4n(C)c3c2=O)cc1Cl -3.1%
Cc1ccc(NC(=O)c2cn3c4c(ccc(Cl)c4c2=O)OC(C)C3)cc1C (stereo not drawn) 6.65%
COc1ccc(NC(=O)Cn2c(=O)n(CCC(C)C)c(=O)c3cccnc32)cc1Cl 5.35%
Cc1cc2c(s1)c1cnn(Cc3c(F)cccc3Cl)c(=O)c1n2C 10.5%
Cc1c(C(=O)NCc2ccccc2Br)oc2ccc3c(c12)C(=O)CC(C)(C)O3 -2.29%
N#Cc1ccccc1Cn1cnc2nc3c(cc2c1=O)CCCC3 2.65%
CCOc1ccc(C(NC(=O)c2cc(OC)c(OC)c(OC)c2)c2cc(Cl)c3cccnc3c2O)cc1 (stereo not drawn) 8.01%
O=C(NCc1nnc(C(=O)Nc2ccc(C(F)(F)F)cc2Cl)o1)c1ccccc1 0.059%
CCOc1cc(/C=C2\SC(N3CCCC(C)C3)=NC2=O)ccc1O (stereo not drawn) -4.09%
COc1ccc(C(=O)COC(=O)CNC(=O)c2cccs2)cc1Br 2.56%
Cc1ccc(CCNC(=O)c2ccc3c(c2)N(Cc2cc(C)ccc2C)C(=O)c2ccccc2S3=O)cc1 (stereo not drawn) 26.1%
CCCCN(C(=O)c1ccc2ccccc2c1)c1c(N)n(CCCC)c(=O)[nH]c1=O -1.43%
CSc1n[nH]c(=S)n1N 4.42%
CCOC(=O)C1CCN(C(=O)Nc2cccc(OC)c2)CC1 -1.73%
COc1cccc(NC(=O)CN2C(=O)c3ccccc3Sc3ncccc32)c1 2.38%
O=C(Nc1ccccc1N1CCN(C(=O)c2ccccc2)CC1)c1ccco1 7.38%
Cc1ccc(NC(=O)CN2c3ccccc3S(=O)(=O)c3ccccc32)cc1F 10.5%
O=C(COC(=O)CSc1nnc(-c2ccc(Cl)cc2)o1)Nc1cc(Cl)cc(Cl)c1 -8.1%
Cc1nc(NC(=O)CN(C)S(=O)(=O)c2ccc(Cl)cc2)sc1C 4.55%
COc1ccc(N(C(=O)CNC(=O)c2ccco2)C(C(=O)NCC2CCCO2)c2ccccc2)cc1Cl (stereo not drawn) -16.4%
Cc1c(CNC2CCCCC2)c(C(=O)O)c(C)n1Cc1cccc(Cl)c1 -4.62%
CCCN(CCC)CCNC(=O)c1ccc2c(c1)NC(=O)C(CS(=O)(=O)Cc1cccc(Br)c1)N2 (stereo not drawn) 5.05%
COc1cc(CNCCSc2nnnn2C)ccc1OCc1ccc(Cl)cc1Cl 1.67%
COc1ccc(CCNC(=O)c2cn(C)c3ccc(S(=O)(=O)N(C)C4CCCCC4)cc3c2=O)cc1OC -14.3%
CCOC(=O)c1ccc(N2C(=O)c3[nH]nc(-c4ccccc4)c3C2c2ccc(C(C)C)cc2)cc1 (stereo not drawn) 7.37%
CCOc1ccc(NC(=O)COc2ccc(C(=O)NC3CCCc4ccccc43)cc2OC)cc1 (stereo not drawn) 3.25%
O=C(Nc1nnc(-c2ccc(Cl)cc2)o1)c1ccccc1Br 1.12%
O=C(CSc1ncc(CO)n1Cc1ccc(F)cc1)NCc1ccco1 -2.31%
C[n+]1ccc(C(=O)NCc2ccccc2)cc1 -9.31%
CC(=O)c1ccc(N2CCN(C3C(=O)c4ccccc4N3C(C)=O)CC2)cc1 (stereo not drawn) -5.78%
Cc1cccc(NC(=O)CSc2ncc(-c3ccccc3)[nH]2)c1C -2.76%
O=C(CNC(=O)c1ccccc1)OC(C(=O)Nc1cc([N+](=O)[O-])ccc1F)c1ccccc1 (stereo not drawn) -0.946%
O=S(=O)(c1ccc2c(c1)OCCCO2)N1CCN(S(=O)(=O)c2c(F)cccc2F)CC1 2.65%
COc1ccc(NC(=O)CC2COc3ccccc3O2)c(OC)c1 (stereo not drawn) -4.66%
O=C(CC12CC3CC(CC(C3)C1)C2)NCc1ccco1 -4.28%

enhancement, active:
CCn1c(SCC(=O)Nc2nccs2)nnc1-c1ccco1 38%
COc1ccc(NC(=O)CSc2nc(C)cs2)cc1 33.7%
CCOC(=O)c1ccc(COC(=O)CCc2nc(-c3ccccc3)c(-c3ccccc3)o2)cc1 31.7%
O=C1NC(c2ccccc2)Oc2ccccc21 (stereo not drawn) 36.1%
Cc1cccn2c(=O)c3cc(C(=O)NC4CCCCC4)sc3nc12 44.3%
CCCn1c2ccccc2c2cnn(CC(=O)N(C)c3ccccc3CC)c(=O)c21 33.2%
COc1cccc(CN(C)CC(=O)Nc2sc3c(c2C#N)CCC3)c1 40.2%
CCCCOc1ccc(C(=O)Nc2cccc(-c3nc4ccccc4o3)c2C)cc1 36%
Oc1c(Br)cccc1/C=N/Nc1c(F)c(F)c(F)c(F)c1F 35.3%
O=C(Cn1cnc2ccccc2c1=O)NCC1COc2ccccc2O1 (stereo not drawn) 38.9%
CCc1ccc(/C=C2\SC(N3CCOCC3)=NC2=O)cc1 38.7%
CC(C)c1nnc(NC(=O)CCC(=O)N2CCN(c3cccc(Cl)c3)CC2)s1 44.3%
COc1ccc(CCn2ccc(O)c(Cc3ccc(Cl)cc3Cl)c2=O)cc1OC 54.5%
Cc1ccc(S(=O)(=O)N2CCN(CC(=O)N/N=C/c3ccc(Br)s3)CC2)cc1 47.7%
CCOC(=O)C1=C(O)/C(=C/c2cc(C)n(-c3ccccc3)c2C)N=C1C 43.5%
CC(=O)N1CCN(CC(=O)Nc2ccc(C)c(F)c2)CC1 47.8%
c1cnc(N2CCN(c3ccc4ccccc4n3)CC2)nc1 45.5%

enhancement, -6.86% (inactive) and 34.2% (active):
O=C(Cn1c[n+](CC(=O)c2ccc([N+](=O)[O-])cc2)cn1)c1ccc([N+](=O)[O-])cc1
